PubChem BioAssay
Activity calls are given as the source filed them.

Molecular target: Albumin (Bos taurus) (UniProt P02769)
Test: compounds binding labelled BSA control protein – biochemical, small-molecule microarray, Alexa647 label, 635/667 nm fluorescence, artefact control for SMM control protein annotation, profiling panel (AID 1118);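 further: score merges 667 nm emission intensity and signal-to-noise per printed compound spot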
Conditions: BSA-A647 binding, fluorescence 635 nm, higher = more signal

Albumin (Bos taurus), sequence (P02769 whole entry, looked up): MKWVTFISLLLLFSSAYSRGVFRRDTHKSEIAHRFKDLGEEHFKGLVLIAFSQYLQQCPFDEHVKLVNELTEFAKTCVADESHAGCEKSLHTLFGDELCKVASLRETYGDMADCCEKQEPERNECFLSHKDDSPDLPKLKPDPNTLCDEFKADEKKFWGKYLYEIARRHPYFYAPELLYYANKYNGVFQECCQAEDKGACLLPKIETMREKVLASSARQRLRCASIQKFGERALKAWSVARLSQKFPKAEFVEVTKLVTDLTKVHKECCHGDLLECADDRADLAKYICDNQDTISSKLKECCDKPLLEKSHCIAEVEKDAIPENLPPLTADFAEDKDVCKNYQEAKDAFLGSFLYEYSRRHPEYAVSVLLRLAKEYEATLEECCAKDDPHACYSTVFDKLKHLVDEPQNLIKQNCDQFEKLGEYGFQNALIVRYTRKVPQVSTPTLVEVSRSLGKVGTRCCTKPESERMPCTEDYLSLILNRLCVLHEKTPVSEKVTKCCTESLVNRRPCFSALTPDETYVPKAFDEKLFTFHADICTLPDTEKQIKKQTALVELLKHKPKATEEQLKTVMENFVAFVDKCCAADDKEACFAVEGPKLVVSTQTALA

Which composite z-score does the source give for C=CCC(OC(C)=O)[C@@H]1[C@@H](N(Cc2ccc(-c3cccc(C(F)(F)F)c3)o2)C(=O)c2cccc3ccccc23)c2cc(OCCCO)ccc2N1C(=O)c1ccc2ccccc2c1 (stereo partly drawn) here?
Its composite z-score is -0.119.

Which composite z-score does the source give for COC(=O)[C@@]1(Cc2ccccc2)[C@H]2c3cc(C(=O)N4CCCC4)n(Cc4ccc(C(F)(F)F)nc4)c3C[C@H]2CN1C(=O)c1ccccc1 here?
Its composite z-score is 0.958.

For C=CC[C@@]1(C(=O)O)N=C(c2ccc(OCCCO)cc2)O[C@@H]1c1ccccc1CN=[N+]=[N-], which composite z-score is on record?
Its composite z-score is 0.557.

For COc1ccc([Si](C)(C)[C@H]2[C@H](CCn3cc([C@H](O)c4ccccc4)nn3)O[C@@]3(C(=O)N(C)c4c(Br)cc(C)cc43)[C@@H]2C)cc1, which composite z-score is on record?
The composite z-score was -0.628.

For CC1(C)OC[C@@]23C=C(Br)[C@@H](C[C@H]12)[C@@]1(CO1)C3=O, which composite z-score is on record?
Its composite z-score is -0.172.

Test system: not listed separately
Test: probe aXIP binding to arrayed compounds – biochemical, NeuroSMM set, 635/667 nm fluorescence, primary screen (AID 1119);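 further: probe is the protein aXip251-270 applied at 1 µg/mL to compound-printed slides; binding of probe to printed compounds measured as 667 nm fluorescence plus signal to noise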
Conditions: small-molecule microarray, higher = more signal, called active from +8 up or from −8 down

For CCN(CC)c1ccc(N2CC=CC34O[C@@H]5C=CCOC(=O)[C@@H]5[C@H]3C(=O)N(CCO)[C@@H]4C2=O)cc1 (stereo partly drawn), which composite Z-score is on record?
The composite Z-score was 2.39 (inactive).

For CCOC(=O)C1=CC[C@@H](c2ccccc2)N(S(=O)(=O)C[Si](C)(C)C)[C@H]1c1ccccc1, which composite Z-score is on record?
Its composite Z-score is -0.17 (inactive).

For CN(C)CCCC[C@@H]1NC(=O)[C@@H]2C[C@H](C(=O)NCc3ccc(F)cc3)[C@H](c3ccc(O)cc3)N2C1=O, which composite Z-score is on record?
The composite Z-score was 0.0275 (inactive).

With C=CCOC(=O)[C@H]1[C@@H]2C(=O)O[C@@H](c3ccccc3)[C@@H](c3ccccc3)N2[C@@H](c2ccc(OCCOC(=O)[C@@H]3C[C@@H]4C(=O)N[C@@H](CC(C)C)C(=O)N4[C@@H]3c3ccc(O)cc3)cc2)[C@]12C(=O)Nc1ccc(I)cc12 as the compound, how does the composite Z-score read?
The composite Z-score was 1.65 (inactive).

Which composite Z-score does the source give for COCCCNC(=O)[C@@H]1c2ccccc2C(=O)N(C2CCCCC2)[C@H]1c1ccc(CO)cc1 here?
Its composite Z-score is -1.17 (inactive).

Which composite Z-score does the source give for CN(C)CCCC[C@@H]1NC(=O)[C@H]2C[C@@H](C(=O)NCc3ccc(F)cc3)[C@@H](c3ccc(O)cc3)N2C1=O here?
The composite Z-score was 1.79 (inactive).

For COc1ccc(C#Cc2ccc3c(c2)[C@]2(C(=O)N3)[C@H](C(=O)Nc3nc4ccccc4s3)[C@H]3C(=O)O[C@H](c4ccccc4)[C@H](c4ccccc4)N3[C@@H]2c2ccc(OCCO)cc2)cc1, which composite Z-score is on record?
The composite Z-score was 0.403 (inactive).

For C=CCC(OC(C)=O)[C@@H]1[C@@H](N(Cc2ccc(-c3cccc(C(F)(F)F)c3)o2)C(=O)c2cccc3ccccc23)c2cc(OCCCO)ccc2N1C(=O)c1ccc2ccccc2n1 (stereo partly drawn), which composite Z-score is on record?
The composite Z-score was -0.116 (inactive).

For C[N+](C)(C)CCCC[C@@H]1NC(=O)[C@H]2C[C@@H](C(=O)NCCCCCNC(=O)CS)[C@@H](c3ccc(O)cc3)N2C1=O, which composite Z-score is on record?
Its composite Z-score is 0.325 (inactive).

Which composite Z-score does the source give for C=CCC(OC(C)=O)[C@@H]1[C@@H](N(Cc2cccc3ccccc23)C(=O)c2cccc3ccccc23)c2cc(OCCCO)ccc2N1C(=O)Cc1ccc2ccccc2c1 (stereo partly drawn) here?
The composite Z-score was -0.745 (inactive).

For COc1ccc(C(O)C2C=CC3C(=O)N(C)C(=O)C3N2Nc2ccc([N+](=O)[O-])cc2[N+](=O)[O-])cc1OCc1ccccc1 (stereo not drawn), which composite Z-score is on record?
The composite Z-score was -0.213 (inactive).

For COCCOC(=O)N1C(=O)[C@@]2(c3cc(C#CCC(C(=O)OC)C(=O)OC)ccc31)[C@H](C(=O)N1CCc3cc(OC)c(OC)cc3C1)[C@H]1C(=O)O[C@H](c3ccccc3)[C@H](c3ccccc3)N1[C@@H]2c1ccc(O)cc1, which composite Z-score is on record?
Its composite Z-score is 0.131 (inactive).

With C=CCNC(=O)[C@@H]1[C@H]2C(=O)O[C@H](c3ccccc3)[C@H](c3ccccc3)N2[C@H](c2ccc(O)cc2)[C@@]12C(=O)Nc1ccc(C#CC3(O)CCCCCC3)cc12 as the compound, how does the composite Z-score read?
Its composite Z-score is 0.156 (inactive).

Which composite Z-score does the source give for COCCOC(=O)N1C(=O)[C@@]2(c3ccccc31)[C@H](C(=O)N1CCCCCCC1)[C@H]1C(=O)O[C@H](c3ccccc3)[C@H](c3ccccc3)N1[C@@H]2c1ccc(O)cc1 here?
Its composite Z-score is 4.39 (inactive).

With N#Cc1ccc(C(O)C2C=CC3C(=O)NC(=O)C3N2Nc2ccccn2)cc1 (stereo not drawn) as the compound, how does the composite Z-score read?
Its composite Z-score is -0.483 (inactive).

For CC(C)C[C@H]1NC(=O)[C@@]23C(=O)N[C@@H](Cc4ccccc4)C2[C@H](C)[C@@]2(C)O[C@H]2C3/C=C/C/C=C\CNC(=O)[C@@H]2CCCN2C1=O (stereo partly drawn), which composite Z-score is on record?
Its composite Z-score is 0.119 (inactive).

For CCCC[C@@H]1C[C@H]1[C@@H](NC(=O)Cc1ccccc1)c1ccc(Cl)cc1, which composite Z-score is on record?
The composite Z-score was 0.491 (inactive).

For NC(=O)N1C(=O)C2C(C1=O)C1C=C(CCCO)C2C(c2ccc(CN3CCCC3)cc2)N1Cc1cccc(OC(F)(F)F)c1 (stereo not drawn), which composite Z-score is on record?
Its composite Z-score is 0.463 (inactive).
